Assay results: the supplement of paper PMC4840960

tested on: E18 rat cortical neuron-glia co-culture; test: myelination (MBP fiber length per Olig2+ nucleus), % of 1 µM DAPT response (DMSO = 0) (% of DAPT); higher = more myelination, active = 50 or more; conditions: 5 µM; treatment time: 8 days (DIV5-DIV13)
Summary of the method: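 Library compounds at 1 or 5 µM in myelination medium were applied from DIV5 to DIV13 to papain-dissociated E18 rat cortical co-cultures seeded at 20,000 cells/well on poly-d-lysine/laminin 96-well plates. Fixed cells (4 % paraformaldehyde) were immunostained for MBP and Olig2 with DAPI, and four 10X fields were analysed in each duplicate well. Continuous straight MBP fiber length per Olig2+ nucleus was set to 0 for 0.1 % DMSO and to 100 for a 1 µM positive control.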

myelination, inactive:
CC(C)OC(=O)CCC/C=C\C[C@@H]1[C@@H](CC[C@@H](O)CCc2ccccc2)[C@H](O)C[C@@H]1O [Latanoprost] -8.74
NS(=O)(=O)Cc1noc2ccccc12 [Zonisamide] -30.8
CC(C(=O)O)c1ccc(CC2CCCC2=O)cc1 (stereo not drawn) [loxoprofen] -10.6
C=CC1=C(C(=O)O)N2C(=O)[C@@H](NC(=O)/C(=N\OCC(=O)O)c3csc(N)n3)[C@H]2SC1 [Cefixime] 28.9
COc1ccc2cc([C@H](C)C(=O)O)ccc2c1 [Naproxen] -4.96
CN(C)c1ccc(O)c2c1C[C@H]1C[C@H]3[C@H](N(C)C)C(O)=C(C(N)=O)C(=O)[C@@]3(O)C(O)=C1C2=O [Minocycline] -5.86
CC(C)(S)[C@@H](N)C(=O)O [Penicillamine] -5.65
CN1CCN(CCCN2c3ccccc3Sc3ccc(Cl)cc32)CC1 [Prochlorperazine] -29.6
